# Screening data deposited in PubChem BioAssay by National Center for Advancing Translational Sciences (NCATS).
# Only some compounds are listed: those with a hit (about 10% of all), similar ones and a draw of the others.
# CCT chaperon mod = High-Throughput Screening for Modulators of Cytosolic Chaperonin Activity | purified chaperonin ATPase assay, HTRF ADP detection, 30 min | actives 0.3% (n = 360,000) | AID 651819, 2012 | activity change, % (test concentration not listed), hits read low; in the data active means activity change below about -30%
#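 First, chaperonin was dispensed at 40 nM or 20 nM final depending on batch activity. Next, compounds were pinned at 76 uM and ATP added at 10 uM. After 30 min at 37 °C, ADP detection reagents ran 30 min at ambient temperature.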
# G9a block = qHTS Assay for Inhibitors of Histone Lysine Methyltransferase G9a. Histone-lysine N-methyltransferase EHMT2 (Homo sapiens), Q96KQ7. actives 8.8% (n = 350,000). Potency, µM (titrated, usually from 102 µM), inactives show at the highest dose activity, negative = inhibition, most hits filed as inhibitors. G9a H3K9 monomethylation, AlphaScreen, 2 h; further: potency means the concentration at half of the fitted maximal effect; nearly all actives have a fitted effect of over 75% in size
# Target sequence (Q96KQ7 913-1193 limits assumed): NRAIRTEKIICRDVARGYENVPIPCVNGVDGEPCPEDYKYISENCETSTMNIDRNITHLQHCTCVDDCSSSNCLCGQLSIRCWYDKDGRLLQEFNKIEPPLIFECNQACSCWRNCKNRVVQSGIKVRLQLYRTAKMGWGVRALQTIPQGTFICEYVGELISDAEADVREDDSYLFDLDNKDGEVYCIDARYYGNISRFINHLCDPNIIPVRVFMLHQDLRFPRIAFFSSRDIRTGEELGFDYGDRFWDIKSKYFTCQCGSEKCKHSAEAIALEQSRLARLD
#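 G9a (20 nM) preincubated 15 min RT with compounds, then 500 nM biotinylated H3K9 peptide and 20 uM SAM added; 2 h RT reaction. Monomethyl-H3K9 product detected by AlphaScreen with anti-H3K9me1 antibody, streptavidin donor and anti-rabbit IgG acceptor beads.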
# PLK1 PBD block = qHTS for Inhibitors of PLK1-PDB (polo-like kinase 1 - polo-box domain): Primary Screen. Serine/threonine-protein kinase PLK1 (Homo sapiens), P53350. Plk1 PBD binding of FITC phosphopeptide, fluorescence polarization. Potency, µM, without a hit: max response, negative = inhibition, actives largely listed as inhibitors. actives 2.8% (n = 360,000); further: potency means the concentration at half of the fitted maximal effect; series mostly up to about 57 µM; nearly all actives have a fitted effect of over 65% in size
# Sfp inh = qHTS Assay for Inhibitors of Bacillus subtilis Sfp phosphopantetheinyl transferase (PPTase). 4'-phosphopantetheinyl transferase ffp (Bacillus subtilis), Q9F4F7. Biochemical Sfp PPTase activity, qHTS. Potency, µM, without a hit: largest response in the series, negative = inhibition, most hits filed as inhibitors. actives 3.5% (n = 310,000);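 further: the enzyme is Sfp with the accession as filed and its product quenches rhodamine fluorescence; potency means the concentration at half of the fitted maximal effect; 0% = enzyme reaction without inhibitor and -100% = no enzyme wells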
#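 Step 1, compound plus 15 nM Sfp-PPTase, 15 min, room temperature. Step 2, add rhodamine-CoA (5 uM) and BHQ-2-YbbR (12.5 uM). Step 3, read 525/598 nm fluorescence at 0 and 30 min.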
# Mm-Cpn inhibitor = Inhibitors of TCP-1 ring complex (TRiC) of Methanococcus maripaludis (MmCpn): qHTS; Chaperonin Mm-Cpn (Methanococcus maripaludis); purified Mm-Cpn ATPase, ADP Transcreener TR-FRET; Potency, µM (series often up to 76.9 µM), for inactives: at the highest dose activity, negative = inhibition, most hits filed as inhibitors; actives 0.031% (n = 330,000); AID 504842, 2011; further: potency means the concentration at half of the fitted maximal effect; nearly all actives have a fitted effect of over 80% in size
#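 25 nM Mm-CPN + cpd, 10 min 37°C; + 10 uM ATP, 30 min 37°C; buffer 30 mM Tris pH 7.4, 100 mM KCl, 5 mM MgCl2, 1 mM DTT; Transcreener ADP HTRF detection 30 min RT.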
# VDR inhibitor = Inhibitors of the vitamin D receptor (VDR): qHTS; AID 504847, 2011; Potency, µM, for the others: max response, negative = inhibition, actives largely listed as inhibitors; actives 0.93% (n = 400,000); VDR-SRC2-3 peptide fluorescence polarization, 2 h; further: potency means the concentration at half of the fitted maximal effect
# Target sequence (P11473 whole entry, looked up): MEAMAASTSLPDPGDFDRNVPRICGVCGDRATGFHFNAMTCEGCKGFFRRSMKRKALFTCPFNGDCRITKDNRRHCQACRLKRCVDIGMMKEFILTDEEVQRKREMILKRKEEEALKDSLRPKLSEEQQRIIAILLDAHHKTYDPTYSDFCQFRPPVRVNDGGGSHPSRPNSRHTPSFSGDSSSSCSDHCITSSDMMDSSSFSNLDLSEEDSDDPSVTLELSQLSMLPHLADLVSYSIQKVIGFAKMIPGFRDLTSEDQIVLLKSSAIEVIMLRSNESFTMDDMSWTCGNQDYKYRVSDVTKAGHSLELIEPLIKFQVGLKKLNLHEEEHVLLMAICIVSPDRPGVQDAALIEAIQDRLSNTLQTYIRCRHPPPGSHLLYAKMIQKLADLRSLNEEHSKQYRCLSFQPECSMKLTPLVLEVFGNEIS
#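 Inhibition of the VDR/SRC2-3 peptide interaction is quantified by fluorescence polarization. Compounds (23 nl, pintool) incubate with the reagents for 2 hours at ambient room temperature.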
# Numbers without * were called inactive; ? = inconclusive; . = no result given; [ ] = dose if it differs, or a comment. Unless noted, the call rests on the fitted dose curve; in most records, active means well fitted curve in the direction sought with a large enough effect; inconclusive means small, poorly fitted or top-dose-only effect, or another doubt; inactive means no such curve, though single readings can be large; an effect the other way counts as inactive or inconclusive. Unless noted, on the % scale 0 is the no-effect control and ±100 the full control effect.
SMILES,CCT chaperon mod,G9a block,PLK1 PBD block,Sfp inh,Mm-Cpn inhibitor,VDR inhibitor
CCc1ccc(OCCCC(=O)Nc2ccc(N3CCCCC3)cc2)cc1,-2,-4%[12.7 µM],-4%,13%,-4%,10%
COc1cc(NC(=O)c2cc(-c3ccccc3O)no2)cc(OC)c1OC,.,-11%[59 µM],.,.,.,2%
CC(C)c1ccc(NC(=S)NNC(=O)c2cccnc2)cc1,-1,32µM*,-13%,21%,0%,-9%
Cc1cccc(N2CCN(C(=O)c3ccc4c(c3)NC(=O)C(CSCc3cccc(F)c3)N4)CC2C)c1 (configuration not stated),-2,.,?,56µM*,0%,?
CCOC(=O)/C(C#N)=C/c1ccc(OC)c(OC)c1,-2,16%[59 µM],-5%,1%,0%,-3%
CC(C)(NO)/C(=N\O)c1ccc(Cl)cc1,0,10µM*,-11%,-7%,1%,-6%
CCOC(=O)C1CCN(Cc2cn[nH]c2-c2ccccc2)CC1,-3,7.9µM*,-5%,-15%,-1%,-9%
Cc1ccc2cc(CN(CC3CCCO3)C(=O)C(C)C)c(=O)[nH]c2c1 (configuration not stated),0,?,-9%,17%,1%,-10%
CCC1CC=CC2C1C(=O)N(Cc1ccccc1)C2c1ccoc1 (configuration not stated),.,.,.,-15%,.,79µM*
Cc1ccc([N+](=O)[O-])c(OCCN2CCNCC2)c1,0,8.9µM*,0%,?,0%,29%
Cc1cccc(NC(=O)CNC(=O)COc2cc(F)ccc2[N+](=O)[O-])c1C,0,?,15µM*,24%,0%,?
CCn1ccc2cc(S(=O)(=O)N3CCC(C(=O)NCCOC)CC3)ccc21,.,0%[59 µM],.,.,.,4%
O=C(CSc1nc(=O)n(Cc2ccco2)c2c1CCC2)NCc1ccccc1Cl,.,-8%[59 µM],.,.,.,20%
CCOc1ccc(CC(=O)Nc2c(C(=O)c3ccccc3)oc3ccc(Cl)cc23)cc1OCC,.,5%[59 µM],.,.,.,-11%
Cc1ccc(N2C(=O)[C@@H]3CSC(c4ccc(Cl)cc4)N3C2=O)cc1 (some centres not stated),.,2%[59 µM],.,.,.,6%
O=C(O)c1cc(O)c2c(c1)[C@H]([C@H]1c3cc(C(=O)O)cc(O)c3C(=O)c3c(O[C@@H]4OC(CO)C(O)C(O)C4O)cccc31)c1cccc(O[C@@H]3OC(CO)C(O)C(O)C3O)c1C2=O (some centres not stated),.,-148%[2.33 µM],.,56µM*,.,40µM*
NC(=O)/C=C\C(=O)Nc1cccc(C(F)(F)F)c1,-1,10µM*,-16%,-16%,1%,-17%
COc1ccc(CC(CC(=O)O)C(=O)Nc2ccc(Cl)c(Cl)c2)cc1 (configuration not stated),1,6%,0%,15%,1%,?
Cc1nc(NC(=O)c2csc3ccccc23)sc1C,0,45µM*,-4%,-15%,-1%,-17%
O=c1cc(-c2ccccc2)nc2cc(-c3ccco3)[nH]n12,0,?,-2%,25µM*,-10%,-8%
O=C(CN1C(=O)c2cccc3cccc1c23)NCc1cccnc1,2,2%,-9%,10%,-1%,2%
CCOc1ccccc1C(=O)N(Cc1ccc(C)o1)C1CCS(=O)(=O)C1 (configuration not stated),0,?,19µM*,-2%,-4%,?
O=[N+]([O-])c1ccc(N/N=C\c2cccn2-c2ccccc2)nc1,1,?,18%,?,3%,-2%
NC(=O)[C@@H]1CCCNc2c(F)cc([N+](=O)[O-])cc2C(=O)N[C@@H](CO)C(=O)N[C@@H](Cc2ccc(O)cc2)C(=O)N1,-29,?,-13%,-4%,-1%,-13%
CCOC(=O)N=S(N)(=O)c1ccc(Cl)cc1 (configuration not stated),-1,-35%[12.7 µM],11µM*,19%,1%,-4%
SMILES,CCT chaperon mod,G9a block,PLK1 PBD block,Sfp inh,Mm-Cpn inhibitor,VDR inhibitor
Cc1cc(N2CCOCC2)nc2ccc(NC(=S)N3CCN(c4ccccc4)CC3)cc12,0,?,?,-2%,0%,10%
COc1cc(/C=C2\C(=N)N3N=C(S(C)(=O)=O)SC3=NC2=O)ccc1OC(=O)c1ccco1,-1,45µM*,?,-1%,-1%,79µM*
NC(=O)C1CCN(C(=O)CCc2ccsc2)CC1,0,-5%,-16%,3%,-2%,-6%
Cc1nnc(N(C(=O)c2cnccn2)c2ccccc2)s1,1,-8%,11µM*,12%,0%,-5%
O=C(Nc1ccc(Cl)cc1)c1cc2c(-c3ccccc3)nn(-c3ccccc3)c2s1,.,8%[59 µM],.,.,.,13%
O=C(COC(=O)c1c2c(nc3ccccc13)/C(=C/c1ccco1)CC2)NC1CCCC1,-2,3.5µM*,?,50µM*,-1%,-7%
COC(=O)C/C=C\[C@@H](C)[C@@H](/C=N\OC[C@@H](O)COCc1ccco1)NS(=O)(=O)c1ccc(C)cc1,.,.,.,-5%,.,.
COC(=O)c1ccc(-c2ccc(OC)c(C3C4C=CCC(C)C4C(=O)N3Cc3ccccc3)c2)cc1 (configuration not stated),.,.,.,-6%,.,-8%
COc1ccc(Cl)cc1C=CC=NNS(=O)(=O)c1ccc(C)cc1,-2,.,1%,.,.,-6%
Cc1ccc(C2C3=C(CCCC3=O)Nc3[nH]c(=S)[nH]c(=O)c32)cc1 (configuration not stated),1,-50%[2.33 µM],?,7.9µM*,-7%,89µM*
CCN(CC)CCOC(=O)c1ccc(NC(=O)Cn2ncc3c2-c2cc(C)ccc2OC3)cc1,.,8%[59 µM],.,.,.,4%
